This note sets out measurements from PubChem BioAssay (NCATS).

The structures appear in SMILES notation. Values without a mark were called inactive. Results filed as inconclusive are left out. Active and inactive are the calls of the source. Unless noted, calls come from the whole dose curve; as a rule, active = well fitted curve in the direction sought with a large enough effect; inconclusive = small, poorly fitted or top-dose-only effect, or another doubt; inactive = no such curve, though single readings can be large; an effect the other way counts as inactive or inconclusive.

Assay [1] is described as follows: AP1 Signaling Pathway (AID 357; active = well fitted curve in either direction with a large enough effect, not every such curve was filed as active;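 note: ME-180 reporter cells stimulated with EGF at its EC50 level; % is set by controls: 0 for no effect and ±100 for the full control effect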). The method, boiled down:
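Modulation of EGF-driven AP-1 transcription was assessed with a beta-lactamase reporter in ME-180 cells. Compound and EC50 EGF were co-incubated 5 hours at 37 °C before 2.5-hour CCF4 loading at room temperature and dual-emission reading.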

Assay [2] can be described thus: NFAT Signaling Pathway (AID 444; active = well fitted curve in either direction with a large enough effect, not every such curve was filed as active;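 note: carbachol stimulus at about its EC50 of 1 µM final; % is set by controls: 0 for no effect and ±100 for the full control effect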). The settings on record: Jurkat NFAT-bla M1, carbachol, beta-lactamase ratio, 5 h; at 17.2 µM (top of the series). The method, boiled down:
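Read-out: CCF4 FRET ratio (460 nm/530 nm) after 1 h RT dye loading, used for %activity and AC50 from titration series. Cells: Jurkat NFAT-β-lactamase/M1 line, treated with compound plus 1 uM carbachol for 5 h, 37 °C.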

Assay [3] is described as follows: Stat Signaling Pathway (AID 446; active = well fitted curve in either direction with a large enough effect, not every such curve was filed as active;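 note: ME-180 cervical cancer cells given 40 pM IL-6 alongside compound; SIE-controlled beta-lactamase reporter measured as 460/530 nm FRET emission ratio; % is set by controls: 0 for no effect and ±100 for the full control effect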). The method in brief:
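Normalization used AC90 stimulation (300 pM IL-6) and AC90 inhibition (125 nM pan-JAK inhibitor at 40 pM IL-6). The underlying signal is SIE-driven beta-lactamase in ME-180 cells after 5 h IL-6 exposure with compound.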

For assay [4], the target named is Glucocorticoid receptor (Homo sapiens) (UniProt P04150). The experiment in a line: GR-GFP Redistribution (AID 450;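 active = compounds whose dose series gives a full or clear partial fitted curve of increased nuclear translocation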; note: potency is the fitted concentration of half-maximal effect). The settings on record: U2OS GR-GFP nuclear translocation, laser cytometry, 2 h.
Chain of Glucocorticoid receptor (Homo sapiens) (P04150 whole entry, looked up): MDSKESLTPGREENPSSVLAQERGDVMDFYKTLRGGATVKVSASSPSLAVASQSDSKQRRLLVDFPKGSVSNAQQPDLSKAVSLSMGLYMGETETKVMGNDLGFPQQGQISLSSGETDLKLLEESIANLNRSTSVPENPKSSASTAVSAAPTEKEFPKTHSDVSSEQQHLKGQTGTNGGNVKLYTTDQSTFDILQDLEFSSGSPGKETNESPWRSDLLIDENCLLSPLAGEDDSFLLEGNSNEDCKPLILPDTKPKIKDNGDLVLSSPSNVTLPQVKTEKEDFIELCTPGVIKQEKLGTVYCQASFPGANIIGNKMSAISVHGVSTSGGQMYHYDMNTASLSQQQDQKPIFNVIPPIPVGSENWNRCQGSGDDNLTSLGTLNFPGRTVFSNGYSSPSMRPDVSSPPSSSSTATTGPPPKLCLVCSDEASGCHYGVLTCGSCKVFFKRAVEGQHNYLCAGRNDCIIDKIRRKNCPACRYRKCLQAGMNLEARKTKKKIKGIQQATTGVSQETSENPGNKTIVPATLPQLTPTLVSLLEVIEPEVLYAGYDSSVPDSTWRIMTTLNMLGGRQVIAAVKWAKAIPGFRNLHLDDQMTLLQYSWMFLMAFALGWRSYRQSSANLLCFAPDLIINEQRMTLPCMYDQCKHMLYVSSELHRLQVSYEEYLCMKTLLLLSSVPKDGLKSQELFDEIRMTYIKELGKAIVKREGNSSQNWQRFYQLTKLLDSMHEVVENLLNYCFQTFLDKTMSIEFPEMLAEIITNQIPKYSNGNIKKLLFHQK
Assay [5] in a line: qHTS Assay for Identification of Small Molecule Agonists for Hypoxia Response Element Signaling Pathway (AID 914; active = well fitted activation curve with a large enough effect in the signal ratio, with a control signal flat, not every such curve was filed as active; the % refers to the signal ratio; note: % of control where 0% means no effect). Conditions: ME-180 (cervical carcinoma) HRE-bla reporter, beta-lactamase ratio, CoCl2, 17 h; activation: hits give high values. The method in brief: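 HRE-bla ME-180 cells with beta-lactamase reporter under hypoxia response element, compounds with EC50 CoCl2 for 17 hours at 37 C. CCF4 substrate, 460nm/530nm emission ratio gave %Activity; AC50 from titration series.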

Assay [6] is described as follows: G06 Cancer Cell Toxicity qHTS against the NCATS CANVASS Library (AID 1347368). Note: potency is the fitted concentration of half-maximal effect; nearly all actives have a fitted effect of over 60% in size. The method in brief:
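Cells were plated at 500 per well, then compounds were added over an 11-point range. After 72 hr at 37C, CellTiterGlo was added and luminescence measured as ATP content.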
A general note: qHTS replaces the single test concentration by a dilution series.

Assay [7] can be described thus: A2780 Cisplatin Sensitive Ovarian Cancer Cell Toxicity qHTS against the NCATS CANVASS Library (AID 1347353). Note: nearly all actives have a fitted effect of over 60% in size. The method, boiled down: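 Cells are plated at 750 per well and rest for 4 hours. Compounds are added across eleven concentrations, and incubated 72 hours before ATP is quantified by luminescence.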
A short description of assay [8]: HEK-293 Cancer Cell Toxicity qHTS against the NCATS CANVASS Library (AID 1347355). Note: % is set by controls: 0 for no effect and ±100 for the full control effect; nearly all actives have a fitted effect of over 65% in size. The method, boiled down:
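First, 1000 cells go into each well and rest for 4 hours. Next, an 11-point dilution range is pinned in. Plates then incubate 72 hours before CellTiter-Glo addition and luminescence reading.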

Assay [9] in a line: qHTS for ATAD5 Antagonist screened against the NCATS CANVASS Library (AID 1347370).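 Note: HEK293T cells carrying an ATAD5 luciferase reporter co-treated with 10 µM 5-fluorouridine; % is set by controls: 0 for no effect and ±100 for the full control effect; nearly all actives have a fitted effect of over 65% in size.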 The method, boiled down: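 Compounds (11-point) co-dosed with 10 µM 5-FUrd for 16 h at 37 °C onto HEK293T-ATAD5 luciferase reporter cells. Viability measured by CellTiter-Fluor fluorescence, then ATAD5 reporter signal by luminescence.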
A short description of assay [10]: qHTS for inhibitors of ER calcium dysfunction: SERCaMP assay screened against the NCATS CANVASS Library (AID 1347393).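 Note: % is set by controls: 0 for no effect and ±100 for the full control effect; lower secreted reporter signal means inhibitor of ER calcium depletion; nearly all actives have a fitted effect of over 40% in size.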 The method in brief:
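Thapsigargin-induced ER calcium depletion drives GLuc-SERCaMP secretion from SH-SY5Y cells; compounds given 16 h beforehand were scored by lowered coelenterazine luminescence after 4 h challenge.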

Assay [11] deals with N-terminal Xaa-Pro-Lys N-methyltransferase 1 (Homo sapiens) (UniProt Q9BV86). Description: Confirmatory qHTS for Inhibitors of N-terminal methyltransferase 1 (NTMT1): MTaseGlo Assay (AID 1645874). Note: potency is the fitted concentration of half-maximal effect; nearly all actives have a fitted effect of over 65% in size. Conditions: NTMT1 enzyme, MTase-Glo SAH luminescence. The method, boiled down: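 Inhibition was derived from luminescence after SAH-to-ATP conversion, scaled between no-enzyme and DMSO wells, then fitted by 4-parameter Hill. Conditions: 125 nM NTMT1, 100 uM SAM, 1 uM SPKRIA, 30 min RT.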
Chain of N-terminal Xaa-Pro-Lys N-methyltransferase 1 (Homo sapiens) (Q9BV86 whole entry, looked up): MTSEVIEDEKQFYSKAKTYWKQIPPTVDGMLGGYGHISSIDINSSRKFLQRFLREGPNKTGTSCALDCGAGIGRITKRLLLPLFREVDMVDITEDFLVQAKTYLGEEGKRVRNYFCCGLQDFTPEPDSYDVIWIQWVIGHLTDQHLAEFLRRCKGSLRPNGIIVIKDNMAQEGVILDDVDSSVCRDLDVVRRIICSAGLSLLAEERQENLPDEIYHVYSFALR

For assay [12], the target named is Furin (Homo sapiens) (UniProt P09958). Description: Furin counterscreen qHTS for Zika virus inhibitors (AID 1347149).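 Note: purified recombinant full-length human furin enzyme at 5 nM; fluorescence gain from furin cutting a BOC-RVRR-AMC peptide substrate over 15 min; top concentration of the series differs between compounds; plate controls were no-inhibitor control for no effect and no-enzyme control for full effect; nearly all actives have a fitted effect of over 70% in size.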 The method, boiled down:
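Counterscreen measures cleavage of 2 microM BOC-RVRR-AMC, below its ~15 microM Km, by 5 nM full-length human furin at pH 7.0 after a 15-min compound preincubation. Inhibition derives from the 15-min fluorescence increase at 37C.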
For orientation: The purpose of a counterscreen is to sort out artefacts and off-target activity.

The test system of assay [13] is Zika virus NS2B-NS3 protease (linked construct). The experiment in a line: Confirmatory screen NINDS AMC qHTS for Zika virus inhibitors (AID 1347152).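 For activity change, negative = inhibition: AMC fluorescence gain from cleaved Bz-Nle-KRR-AMC substrate over 15 min; top concentration of the series differs between compounds; 0% = no-inhibitor control and -100% = no-enzyme control.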 Note: nearly all actives have a fitted effect of over 70% in size. Note: potency is the fitted concentration of half-maximal effect. The method, boiled down: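 In this dose-response qHTS, AMC release from 10 microM Bz-Nle-KRR-AMC by 1 nM linked protease is measured over 15 minutes (about 20% conversion) at pH 8.0. Percent inhibition is fitted to a 4-parameter Hill curve.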

Assay [14] concerns Zika virus NS2B-NS3 protease (unlinked complex). Description: Confirmatory screen GU AMC qHTS for Zika virus inhibitors (AID 1347153).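 Note: percent inhibition with 0% = no inhibitor control and 100% = no enzyme control; nearly all actives have a fitted effect of over 70% in size.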 The method in brief:
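Unlinked NS2B-NS3 complex (25 nM) in 10 mM Tris-HCl pH 8.0, 0.01% Tween 20 preincubated 15 min with compound, then 10 microM Bz-Nle-KRR-AMC (Km 18.3 µM). Fluorescence change over 15 min, normalized, Hill-fitted.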

Assay [15] can be described thus: Confirmatory screen GU Rhodamine qHTS for Zika virus inhibitors qHTS (AID 1347157). Note: potency is the fitted concentration of half-maximal effect; nearly all actives have a fitted effect of over 70% in size. The method, boiled down:
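In dose–response format, inhibition of unlinked protease (25 nM) was measured with 1.5 microM bis-peptide Rhodamine110 substrate. Aprotinin served as the intraplate control.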

Assay [16] is described as follows: Confirmatory screen NINDS Rhodamine qHTS for Zika virus inhibitors (AID 1347161). Note: potency is the fitted concentration of half-maximal effect; nearly all actives have a fitted effect of over 60% in size. The method, boiled down: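 Kinetic fluorescence (Ex 480 nm, Em 540 nm) over 15 min with 1.5 microM Rhodamine110 peptide and 25 nM linked protease.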
The nature of assay [17]: Vero cells viability qHTS for Zika virus inhibitors (AID 1347167). Note: potency is the fitted concentration of half-maximal effect. The method, boiled down: (§1)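 Luminescent ATP readout (CellTiter Glo) after 30 min at 37 degrees C gives viability; cells in DMEM + 4% FBS were treated 24 to 48 hours with compound, following overnight attachment.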
The nature of assay [18]: HepG2 cells viability qHTS for Zika virus inhibitors (AID 1347168). Note: potency is the fitted concentration of half-maximal effect. The method, boiled down:
as §1

Assay [19] deals with HEK293T. The experiment in a line: qHTS assay to identify novel small-molecules to repurpose for Merkel cell carcinoma treatment (AID 1296009). Note: nearly all actives have a fitted effect of over 60% in size. The settings on record: MCC and control cell lines, CellTiter-Glo viability, 72 h; at 44.8 µM (top of the series) unless noted. The method, boiled down:
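Cell viability, measured as CellTiter-Glo luminescence, was normalized between DMSO and no-cell wells. The cells had been exposed to 8- or 11-point compound dilutions for 72 hr at 37 degree celsius.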

Assay [20] can be described thus: NCATS anti-infectives library activity on HEK293 viability as a counter-qHTS vs the C. elegans viability qHTS (AID 1745854).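 Note: HEK293 cells exposed to compounds for 24 hr before the viability read.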 Note: potency is the fitted concentration of half-maximal effect. The method, boiled down:
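Counter-screen for cytotoxicity: HEK293, 24 hr, 37C, compounds up to 41.7 uM final (a dilution series, 1:5). Readout CellTiter-Glo luminescence, 10 min RT. Digitonin control, 83.3 uM final.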

Chain of Furin (Homo sapiens) (P09958 whole entry, looked up): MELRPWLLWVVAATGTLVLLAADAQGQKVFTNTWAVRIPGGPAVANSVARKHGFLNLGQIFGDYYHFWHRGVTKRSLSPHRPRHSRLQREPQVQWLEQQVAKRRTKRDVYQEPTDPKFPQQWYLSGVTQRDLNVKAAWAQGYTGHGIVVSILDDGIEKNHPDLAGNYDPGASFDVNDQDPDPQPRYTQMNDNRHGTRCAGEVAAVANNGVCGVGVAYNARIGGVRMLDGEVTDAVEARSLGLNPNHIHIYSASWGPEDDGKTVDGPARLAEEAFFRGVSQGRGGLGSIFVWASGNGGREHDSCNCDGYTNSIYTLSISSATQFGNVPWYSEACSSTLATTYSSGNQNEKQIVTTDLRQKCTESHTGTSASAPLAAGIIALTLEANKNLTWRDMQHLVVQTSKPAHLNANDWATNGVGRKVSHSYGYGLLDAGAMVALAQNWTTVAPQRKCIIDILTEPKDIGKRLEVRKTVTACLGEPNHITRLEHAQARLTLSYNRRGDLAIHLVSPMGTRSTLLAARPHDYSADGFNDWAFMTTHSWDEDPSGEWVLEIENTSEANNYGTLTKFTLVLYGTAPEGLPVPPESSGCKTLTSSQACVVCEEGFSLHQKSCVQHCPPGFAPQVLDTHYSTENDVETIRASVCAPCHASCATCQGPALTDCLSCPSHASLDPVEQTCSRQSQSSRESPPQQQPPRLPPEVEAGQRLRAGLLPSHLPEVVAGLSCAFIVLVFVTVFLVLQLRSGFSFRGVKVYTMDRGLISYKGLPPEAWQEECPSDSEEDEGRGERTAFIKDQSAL

For `CN(C)[C@@H]1C(=O)C(C(N)=O)=C(O)[C@@]2(O)C(=O)C3=C(O)c4c(O)ccc(Cl)c4[C@@](C)(O)C3C[C@@H]12` (stereo partly specified), the compound was called inactive in assay [1] and in [3]. The activity change, negative = inhibition in assay [2] was 0.867%. Also, the Potency in assay [4] was more than 20.6 µM. In addition, the activation in assay [5] is 4.51%.

In the case of `CN1C(=O)[C@]23CC4C(C)(C)[C@@]5(C[C@@]41CN2CC[C@@]3(C)O)C(=O)Nc1c5ccc2c1OC=CC(C)(C)O2` (stereo partly specified), in assay [6], the Potency is 7.43 µM (active).

With `C/C=C1/CN2CC[C@]34C(=Nc5ccccc53)[C@@H]2C[C@@H]1[C@H]4C(=O)OC`, the Potency result in assay [7], in [8], in assay [9] and in assay [10] was “inactive” in each case.

In the case of `C[C@H]1CCC[C@H](O)CCC/C=C/c2cc(O)cc(O)c2C(=O)O1`, in assay [11], the Potency is 1 µM (active).

`CC/C=C/C=C/C1(C)OC(OC)=C(C(=O)C2C(C)C(=O)c3cc(OC)c(O)c(O)c3C2(C)O)C1=O` (stereo unspecified): the Potency result in assay [12], in [13], in assay [14], in assay [17] and in assay [18] was “inactive” each time. Moreover, the Potency was 9.61 µM (active) in assay [15] and 6.81 µM (active) in assay [16].

For the compound `CN(CC[C@H](N)CC(=O)N[C@H]1C=C[C@@H](n2ccc(N)nc2=O)O[C@@H]1C(=O)O)C(=N)N`, the outcome in assay [19] is “inactive [at 9.27 µM]”.

As for `CC(C)=CCC[C@]1(C)C=Cc2c(O)c3c(c(CC=C(C)C)c2O1)O[C@]12C(=C[C@@H]4CC1C(C)(C)O[C@@]2(C/C=C(/C)C(=O)O)C4=O)C3=O`, the Potency in assay [13] was 9.87 µM (active); in [15], 1.56 µM (active); in assay [16] it was 2.48 µM (active); in assay [17], 8.29 µM (active); in assay [18] it was 2.94 µM (active).

Turning to `CC[C@H]1/C=C\C=C/C[C@@H](C)[C@H](O)[C@@](C)(O)C(=O)[C@@H](C)[C@H](O)[C@@H](C)C(=O)[C@@H](C)[C@H](O)[C@@H](C)/C=C\C(=O)O[C@@H]2[C@H](C)[C@H](CC1)O[C@]1(CC[C@H](C)[C@H](C[C@@H](C)O)O1)[C@H]2C`, in assay [20], the Potency is 15.8 µM (active).

As for `Cc1sc2c(c1C)C(c1ccc(Cl)cc1)=N[C@@H](CC(=O)Nc1ccc(O)cc1)c1nnc(C)n1-2`, in [20], the Potency result was “inactive”.
